Our source for the Potency values is PubChem BioAssay (NCATS).

SMILES strings stand for the structures. Records with an inconclusive call do not appear. A call without a number means that no potency is given here. Active and inactive are the calls of the source. Calls come from the whole dose curve; as a rule, active = well fitted inhibition curve with a large enough effect; inconclusive = small, poorly fitted or top-dose-only effect; inactive = flat fitted curve, though single readings scatter. Bridge positions count the residues as written; N and C are the ends. Square brackets hold non-standard residues; d marks the D form. Peptide text beside a SMILES is read from it. * marks the point of attachment. Ileψ(thiazoline)Cys = CC[C@H](C)[C@H](N)C1=N[C@H](C(=O)*)CS1; d(aIle) = CC[C@H](C)[C@@H](N)C(=O)O; dOrn = NCCC[C@@H](N)C(=O)O
Potency is the fitted concentration of half-maximal effect.

The subject of one assay is CP256. Put plainly: qHTS profiling for inhibitors of Plasmodium falciparum proliferation (AID 504749). Note: nearly all actives have a fitted effect of over 60% in size. The note with it: P. falciparum in erythrocytes, SYBR Green DNA, 72 h; series mostly up to 12.8 µM. In a few lines:
(§1)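 In a 72 h erythrocytic culture (37 C, humidified, 5% CO2) at 2.5% hematocrit and 0.3% starting parasitemia, compounds were tested; SYBR Green I in detergent lysis buffer stained parasite DNA overnight.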
For the compound `C[C@H](CCC(=O)O)[C@H]1CC[C@@H]2[C@@H]3[C@@H](O)C[C@H]4C[C@@H](O)CC[C@@]4(C)[C@H]3CC[C@@]21C`, the Potency entry is “inactive”.
Same read-out and setting: to `CN(C/C=C\c1ccccc1)Cc1cccc2ccccc12` belongs “inactive”; to `CCN(CCCCOC(=O)c1ccc(OC)c(OC)c1)[C@@H](C)Cc1ccc(OC)cc1`, “inactive”; to `C[C@H](C(=O)O)c1cccc(Oc2ccccc2)c1`, “inactive”.
Still for that read-out and setting: to `CC1(C)[C@@H](OC(=O)CCC(=O)O)CC[C@@]2(C)[C@H]1CC[C@@]1(C)[C@H]2C(=O)C=C2[C@H]3C[C@](C)(C(=O)O)CC[C@]3(C)CC[C@@]21C` belongs “inactive”; to `CCOC(=O)O[C@@H](C)OC(=O)[C@@H]1N2C(=O)[C@@H](NC(=O)[C@@H](N)c3ccccc3)[C@H]2SC1(C)C`, “inactive”.
Take `Cc1ccsc1/C=C\C1=NCCCN1C`: the Potency entry is “inactive”.
On the same count and under the same terms, to `Cc1cccc(CN2CCN([C@@H](c3ccccc3)c3ccc(Cl)cc3)CC2)c1` belongs “inactive”; to `C#C[C@]1(O)CC[C@@H]2[C@H]3CCC4=CCCC[C@@H]4[C@@H]3CC[C@@]21C`, “inactive”; to `CC[C@H](C)[C@H](N)C1=N[C@H](C(=O)N[C@@H](CC(C)C)C(=O)N[C@@H](CCC(=O)O)C(=O)N[C@@H](C(=O)N[C@H]2CCCCNC(=O)[C@@H](CC(N)=O)NC(=O)[C@@H](CC(=O)O)NC(=O)[C@@H](Cc3cnc[nH]3)NC(=O)[C@@H](Cc3ccccc3)NC(=O)[C@@H]([C@@H](C)CC)NC(=O)[C@@H](CCCN)NC2=O)[C@@H](C)CC)CS1` ({Ileψ(thiazoline)Cys}-LE[d(aIle)]K[dOrn][d(aIle)][dF][dH][dD][dN]; lactam 4-C), “inactive”.
On the same count and under the same terms, the entry for `O=C(O)COCCN1CCN([C@@H](c2ccccc2)c2ccc(Cl)cc2)CC1` is “inactive”; for `CCN(CC)CCOC(=O)[C@@H](Cc1cccc2ccccc12)C[C@@H]1CCCO1` it is “inactive”; for `CC[C@H](CO)NCCN[C@@H](CC)CO` it is “inactive”.

In another assay the test system is CP260. The assay is described as above. The note with it: P. falciparum in erythrocytes, SYBR Green DNA, 72 h; series mostly up to 12.8 µM. In a few lines: as §1
With `CN1CCO[C@H](c2ccccc2)c2ccccc2C1`, the Potency entry is “inactive”.
Still for that read-out and setting: the entry for `C[C@H](CCC(=O)O)[C@H]1CC[C@@H]2[C@@H]3[C@@H](O)C[C@H]4C[C@@H](O)CC[C@@]4(C)[C@H]3CC[C@@]21C` is “inactive”; for `CN(C/C=C\c1ccccc1)Cc1cccc2ccccc12` it is “inactive”; for `CCC(=O)OCC(=O)[C@@]1(OC(=O)CC)[C@H](C)C[C@@H]2[C@@H]3[C@H]([C@@H](O)C[C@@]21C)[C@]1(C)C=CC(=O)C=C1C[C@@H]3Cl` it is 3.98 µM (active).
Regarding `C[C@H](C(=O)O)c1cccc(Oc2ccccc2)c1`, the Potency result was “inactive”.
`CC1(C)[C@@H](OC(=O)CCC(=O)O)CC[C@@]2(C)[C@H]1CC[C@@]1(C)[C@H]2C(=O)C=C2[C@H]3C[C@](C)(C(=O)O)CC[C@]3(C)CC[C@@]21C`: the Potency result is “inactive”.
The same measure, in the same setting: the entry for `CCOC(=O)O[C@@H](C)OC(=O)[C@@H]1N2C(=O)[C@@H](NC(=O)[C@@H](N)c3ccccc3)[C@H]2SC1(C)C` is “inactive”; for `Cc1ccsc1/C=C\C1=NCCCN1C` it is “inactive”.
Regarding `C#C[C@]1(O)CC[C@@H]2[C@H]3CCC4=CCCC[C@@H]4[C@@H]3CC[C@@]21C`, the Potency entry is “inactive”.
In the case of `CC[C@H](C)[C@H](N)C1=N[C@H](C(=O)N[C@@H](CC(C)C)C(=O)N[C@@H](CCC(=O)O)C(=O)N[C@@H](C(=O)N[C@H]2CCCCNC(=O)[C@@H](CC(N)=O)NC(=O)[C@@H](CC(=O)O)NC(=O)[C@@H](Cc3cnc[nH]3)NC(=O)[C@@H](Cc3ccccc3)NC(=O)[C@@H]([C@@H](C)CC)NC(=O)[C@@H](CCCN)NC2=O)[C@@H](C)CC)CS1` ({Ileψ(thiazoline)Cys}-LE[d(aIle)]K[dOrn][d(aIle)][dF][dH][dD][dN]; lactam 4-C), the Potency entry was “inactive”.
The same measure, in the same setting: to `O=C(O)COCCN1CCN([C@@H](c2ccccc2)c2ccc(Cl)cc2)CC1` belongs “inactive”.
Still for that read-out and setting: the entry for `CCN(CC)CCOC(=O)[C@@H](Cc1cccc2ccccc12)C[C@@H]1CCCO1` is “inactive”; for `CC[C@H](CO)NCCN[C@@H](CC)CO` it is “inactive”.

A further assay has as its system CP262. Described as above. The note with it: P. falciparum in erythrocytes, SYBR Green DNA, 72 h; series mostly up to 12.8 µM. In a few lines: as §1
Turning to `CN1CCO[C@H](c2ccccc2)c2ccccc2C1`, the Potency result is “inactive”.
Still for that read-out and setting: to `C[C@H](CCC(=O)O)[C@H]1CC[C@@H]2[C@@H]3[C@@H](O)C[C@H]4C[C@@H](O)CC[C@@]4(C)[C@H]3CC[C@@]21C` belongs “inactive”.
On the same count and under the same terms, the entry for `CN(C/C=C\c1ccccc1)Cc1cccc2ccccc12` is “inactive”.
For the compound `CCC(=O)OCC(=O)[C@@]1(OC(=O)CC)[C@H](C)C[C@@H]2[C@@H]3[C@H]([C@@H](O)C[C@@]21C)[C@]1(C)C=CC(=O)C=C1C[C@@H]3Cl`, the Potency result is “inactive”.
As for `C[C@H](C(=O)O)c1cccc(Oc2ccccc2)c1`, the Potency result was “inactive”.
On the same count and under the same terms, to `CC1(C)[C@@H](OC(=O)CCC(=O)O)CC[C@@]2(C)[C@H]1CC[C@@]1(C)[C@H]2C(=O)C=C2[C@H]3C[C@](C)(C(=O)O)CC[C@]3(C)CC[C@@]21C` belongs “inactive”.
Regarding `CCOC(=O)O[C@@H](C)OC(=O)[C@@H]1N2C(=O)[C@@H](NC(=O)[C@@H](N)c3ccccc3)[C@H]2SC1(C)C`, the Potency entry was “inactive”.
Take `Cc1ccsc1/C=C\C1=NCCCN1C`: the Potency entry was “inactive”.
On the same count and under the same terms, to `Cc1cccc(CN2CCN([C@@H](c3ccccc3)c3ccc(Cl)cc3)CC2)c1` belongs “inactive”.
On the same count and under the same terms, to `C#C[C@]1(O)CC[C@@H]2[C@H]3CCC4=CCCC[C@@H]4[C@@H]3CC[C@@]21C` belongs “inactive”.
On to `CC[C@H](C)[C@H](N)C1=N[C@H](C(=O)N[C@@H](CC(C)C)C(=O)N[C@@H](CCC(=O)O)C(=O)N[C@@H](C(=O)N[C@H]2CCCCNC(=O)[C@@H](CC(N)=O)NC(=O)[C@@H](CC(=O)O)NC(=O)[C@@H](Cc3cnc[nH]3)NC(=O)[C@@H](Cc3ccccc3)NC(=O)[C@@H]([C@@H](C)CC)NC(=O)[C@@H](CCCN)NC2=O)[C@@H](C)CC)CS1` ({Ileψ(thiazoline)Cys}-LE[d(aIle)]K[dOrn][d(aIle)][dF][dH][dD][dN]; lactam 4-C), for which the Potency result was “inactive”.
For the compound `O=C(O)COCCN1CCN([C@@H](c2ccccc2)c2ccc(Cl)cc2)CC1`, the Potency result is “inactive”.
Same read-out and setting: the entry for `CCN(CC)CCOC(=O)[C@@H](Cc1cccc2ccccc12)C[C@@H]1CCCO1` is “inactive”; for `C[C@@H](CNC1CCCCC1)OC(=O)c1ccccc1` it is “inactive”; for `CC[C@H](CO)NCCN[C@@H](CC)CO` it is “inactive”.
